How the values were obtained:
[1] = target: T1, Ephrin type-A receptor 3 (Homo sapiens) (UniProt P29320); settings: at 10 µM
T1 sequence (whole entry): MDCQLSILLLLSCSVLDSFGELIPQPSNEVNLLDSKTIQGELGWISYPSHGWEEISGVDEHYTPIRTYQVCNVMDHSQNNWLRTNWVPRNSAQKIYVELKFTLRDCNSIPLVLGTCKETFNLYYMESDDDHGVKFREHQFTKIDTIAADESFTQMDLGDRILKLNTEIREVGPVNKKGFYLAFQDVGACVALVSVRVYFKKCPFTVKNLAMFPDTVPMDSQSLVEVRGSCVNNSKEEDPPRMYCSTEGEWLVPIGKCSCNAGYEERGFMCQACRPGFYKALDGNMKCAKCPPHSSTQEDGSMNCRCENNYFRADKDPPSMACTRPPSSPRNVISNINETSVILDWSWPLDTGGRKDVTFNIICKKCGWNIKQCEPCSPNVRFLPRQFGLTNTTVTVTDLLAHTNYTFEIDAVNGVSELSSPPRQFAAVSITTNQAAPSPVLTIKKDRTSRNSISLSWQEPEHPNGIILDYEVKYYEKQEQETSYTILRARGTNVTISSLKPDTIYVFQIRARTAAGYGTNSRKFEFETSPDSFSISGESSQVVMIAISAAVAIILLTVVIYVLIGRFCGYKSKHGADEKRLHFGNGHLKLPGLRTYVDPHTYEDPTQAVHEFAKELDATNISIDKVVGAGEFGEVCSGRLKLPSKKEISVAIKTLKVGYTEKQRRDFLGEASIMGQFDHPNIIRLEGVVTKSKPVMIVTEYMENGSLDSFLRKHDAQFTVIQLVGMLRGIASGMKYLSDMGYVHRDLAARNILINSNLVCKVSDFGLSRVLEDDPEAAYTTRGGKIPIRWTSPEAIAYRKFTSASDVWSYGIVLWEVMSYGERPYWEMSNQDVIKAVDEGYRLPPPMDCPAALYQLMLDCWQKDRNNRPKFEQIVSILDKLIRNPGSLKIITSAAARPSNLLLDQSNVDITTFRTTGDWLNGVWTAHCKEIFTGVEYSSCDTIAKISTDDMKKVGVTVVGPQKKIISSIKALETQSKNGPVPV

[2] = target: Ephrin type-A receptor 7 (Homo sapiens) (UniProt Q15375); settings: at 1 µM
[3] = target: Ephrin type-A receptor 7 (Homo sapiens) (UniProt Q15375); settings: at 10 µM
[4] = target: T2, Ephrin type-A receptor 8 (Homo sapiens) (UniProt P29322); settings: at 1 µM
T2 sequence (whole entry): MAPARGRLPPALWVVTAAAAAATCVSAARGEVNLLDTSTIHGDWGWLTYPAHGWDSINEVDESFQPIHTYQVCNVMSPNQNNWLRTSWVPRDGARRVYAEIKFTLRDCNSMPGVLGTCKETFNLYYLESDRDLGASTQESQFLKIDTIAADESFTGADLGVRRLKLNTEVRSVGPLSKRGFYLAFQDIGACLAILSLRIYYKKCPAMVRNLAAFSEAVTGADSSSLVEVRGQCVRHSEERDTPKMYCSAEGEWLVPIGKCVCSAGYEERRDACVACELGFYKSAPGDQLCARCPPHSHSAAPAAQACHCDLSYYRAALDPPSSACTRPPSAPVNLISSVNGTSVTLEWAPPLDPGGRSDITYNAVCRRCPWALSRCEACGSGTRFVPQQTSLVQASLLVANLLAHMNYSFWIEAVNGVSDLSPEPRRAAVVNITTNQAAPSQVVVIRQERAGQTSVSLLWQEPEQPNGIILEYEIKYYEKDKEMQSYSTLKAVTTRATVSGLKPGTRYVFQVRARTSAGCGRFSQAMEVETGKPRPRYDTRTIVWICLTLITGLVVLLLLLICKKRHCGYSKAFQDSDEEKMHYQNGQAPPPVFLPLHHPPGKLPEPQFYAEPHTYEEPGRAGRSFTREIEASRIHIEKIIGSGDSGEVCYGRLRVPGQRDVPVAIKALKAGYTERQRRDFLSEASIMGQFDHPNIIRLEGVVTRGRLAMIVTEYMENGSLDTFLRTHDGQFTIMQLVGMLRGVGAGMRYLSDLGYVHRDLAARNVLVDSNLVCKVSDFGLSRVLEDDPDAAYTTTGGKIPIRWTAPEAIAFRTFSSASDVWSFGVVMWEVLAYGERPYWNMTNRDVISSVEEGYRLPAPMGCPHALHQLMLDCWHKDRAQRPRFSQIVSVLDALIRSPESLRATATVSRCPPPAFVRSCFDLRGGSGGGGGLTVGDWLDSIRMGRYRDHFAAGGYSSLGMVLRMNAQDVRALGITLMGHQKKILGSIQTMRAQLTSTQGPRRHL

[5] = target: T2, Ephrin type-A receptor 8 (Homo sapiens); settings: at 10 µM
[6] = target: T3, Ephrin type-B receptor 1 (Homo sapiens) (UniProt P54762); settings: at 1 µM
T3 sequence (whole entry): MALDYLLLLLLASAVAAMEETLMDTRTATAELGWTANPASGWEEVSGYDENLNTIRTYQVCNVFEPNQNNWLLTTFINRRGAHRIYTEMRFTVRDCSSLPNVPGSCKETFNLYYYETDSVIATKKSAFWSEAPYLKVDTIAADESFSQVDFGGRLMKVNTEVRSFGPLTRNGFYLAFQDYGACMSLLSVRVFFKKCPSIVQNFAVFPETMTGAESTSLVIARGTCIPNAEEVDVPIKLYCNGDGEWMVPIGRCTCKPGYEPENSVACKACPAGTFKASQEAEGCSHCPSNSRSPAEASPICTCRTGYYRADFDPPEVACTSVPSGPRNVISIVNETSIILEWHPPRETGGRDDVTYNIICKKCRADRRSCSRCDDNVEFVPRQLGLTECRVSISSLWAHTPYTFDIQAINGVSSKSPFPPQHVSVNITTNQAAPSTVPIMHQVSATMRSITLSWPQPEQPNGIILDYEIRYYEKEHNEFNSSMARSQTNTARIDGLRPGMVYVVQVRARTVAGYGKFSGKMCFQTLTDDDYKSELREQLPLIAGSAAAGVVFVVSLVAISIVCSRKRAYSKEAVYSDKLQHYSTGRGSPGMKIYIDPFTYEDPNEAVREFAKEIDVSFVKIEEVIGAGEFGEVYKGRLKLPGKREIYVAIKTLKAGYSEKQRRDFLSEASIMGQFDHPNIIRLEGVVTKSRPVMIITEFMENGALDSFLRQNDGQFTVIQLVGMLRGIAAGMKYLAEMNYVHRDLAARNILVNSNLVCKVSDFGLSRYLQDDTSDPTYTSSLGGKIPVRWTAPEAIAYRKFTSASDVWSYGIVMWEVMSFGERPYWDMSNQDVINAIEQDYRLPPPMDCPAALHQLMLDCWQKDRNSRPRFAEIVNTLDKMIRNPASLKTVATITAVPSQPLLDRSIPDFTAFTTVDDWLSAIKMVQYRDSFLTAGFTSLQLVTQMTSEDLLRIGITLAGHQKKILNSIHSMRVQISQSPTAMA

[7] = target: T3, Ephrin type-B receptor 1 (Homo sapiens); settings: at 10 µM
[8] = target: T4, Ephrin type-B receptor 4 (Homo sapiens) (UniProt P54760); settings: at 1 µM
T4 sequence (whole entry): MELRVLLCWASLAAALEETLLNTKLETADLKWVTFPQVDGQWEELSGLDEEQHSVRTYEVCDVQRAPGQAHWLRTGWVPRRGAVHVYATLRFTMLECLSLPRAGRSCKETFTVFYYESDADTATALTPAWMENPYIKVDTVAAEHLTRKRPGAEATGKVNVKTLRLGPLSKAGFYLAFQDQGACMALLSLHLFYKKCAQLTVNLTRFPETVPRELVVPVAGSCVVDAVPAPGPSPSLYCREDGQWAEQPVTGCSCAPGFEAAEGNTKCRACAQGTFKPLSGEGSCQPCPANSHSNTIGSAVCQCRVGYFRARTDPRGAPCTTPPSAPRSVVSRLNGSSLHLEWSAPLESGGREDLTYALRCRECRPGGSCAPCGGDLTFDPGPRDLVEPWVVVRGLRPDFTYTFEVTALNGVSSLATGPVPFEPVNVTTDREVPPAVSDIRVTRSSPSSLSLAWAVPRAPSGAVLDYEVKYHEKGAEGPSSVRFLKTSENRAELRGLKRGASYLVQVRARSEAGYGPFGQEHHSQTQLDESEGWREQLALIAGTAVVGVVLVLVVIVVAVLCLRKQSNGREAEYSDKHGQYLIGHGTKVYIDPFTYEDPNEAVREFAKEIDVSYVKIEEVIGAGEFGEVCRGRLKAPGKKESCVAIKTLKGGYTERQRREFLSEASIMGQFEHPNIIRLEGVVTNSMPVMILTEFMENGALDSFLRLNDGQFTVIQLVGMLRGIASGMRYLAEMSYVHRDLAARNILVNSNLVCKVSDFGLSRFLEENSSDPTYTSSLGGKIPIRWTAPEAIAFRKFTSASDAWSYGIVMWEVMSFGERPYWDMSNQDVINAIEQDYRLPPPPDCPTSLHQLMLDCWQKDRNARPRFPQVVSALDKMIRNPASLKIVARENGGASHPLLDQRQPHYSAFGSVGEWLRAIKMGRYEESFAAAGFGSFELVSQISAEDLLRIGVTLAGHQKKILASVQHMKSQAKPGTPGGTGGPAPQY

[9] = target: T4, Ephrin type-B receptor 4 (Homo sapiens); settings: at 10 µM
[10] = target: Receptor tyrosine-protein kinase erbB-4 (Homo sapiens) (UniProt Q15303); settings: at 1 µM
[11] = target: Receptor tyrosine-protein kinase erbB-4 (Homo sapiens) (UniProt Q15303); settings: at 10 µM
[12] = target: Focal adhesion kinase 1 (Homo sapiens) (UniProt Q05397); settings: at 1 µM
Chain of Focal adhesion kinase 1 (Homo sapiens) (Q05397 2-1052 limits assumed): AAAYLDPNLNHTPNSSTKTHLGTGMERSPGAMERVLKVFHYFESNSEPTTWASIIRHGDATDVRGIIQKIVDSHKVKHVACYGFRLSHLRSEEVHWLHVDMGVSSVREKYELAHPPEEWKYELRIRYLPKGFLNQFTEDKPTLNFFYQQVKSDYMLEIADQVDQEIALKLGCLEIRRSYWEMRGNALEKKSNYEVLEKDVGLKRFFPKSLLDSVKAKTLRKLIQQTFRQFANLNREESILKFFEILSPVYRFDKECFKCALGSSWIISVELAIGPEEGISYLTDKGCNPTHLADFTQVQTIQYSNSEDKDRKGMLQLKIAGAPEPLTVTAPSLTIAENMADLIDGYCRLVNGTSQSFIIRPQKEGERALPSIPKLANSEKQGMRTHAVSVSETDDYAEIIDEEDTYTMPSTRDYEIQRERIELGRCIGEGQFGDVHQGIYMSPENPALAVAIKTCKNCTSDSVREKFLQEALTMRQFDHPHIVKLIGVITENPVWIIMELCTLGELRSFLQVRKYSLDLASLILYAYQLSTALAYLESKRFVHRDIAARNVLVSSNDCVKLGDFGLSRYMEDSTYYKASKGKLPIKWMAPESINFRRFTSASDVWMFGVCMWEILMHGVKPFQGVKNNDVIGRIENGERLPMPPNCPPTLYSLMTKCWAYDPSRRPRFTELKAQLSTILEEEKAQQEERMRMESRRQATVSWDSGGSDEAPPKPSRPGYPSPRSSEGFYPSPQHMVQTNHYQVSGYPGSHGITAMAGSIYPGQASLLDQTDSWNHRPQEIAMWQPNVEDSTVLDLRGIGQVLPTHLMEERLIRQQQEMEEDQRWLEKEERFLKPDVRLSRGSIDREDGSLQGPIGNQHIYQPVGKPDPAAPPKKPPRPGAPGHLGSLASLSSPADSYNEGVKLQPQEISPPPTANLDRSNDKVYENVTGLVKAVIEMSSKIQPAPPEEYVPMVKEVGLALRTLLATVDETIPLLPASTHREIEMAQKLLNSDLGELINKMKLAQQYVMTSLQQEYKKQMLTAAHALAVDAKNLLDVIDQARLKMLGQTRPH

Chain of Ephrin type-A receptor 7 (Homo sapiens) (Q15375 28-998 limits assumed): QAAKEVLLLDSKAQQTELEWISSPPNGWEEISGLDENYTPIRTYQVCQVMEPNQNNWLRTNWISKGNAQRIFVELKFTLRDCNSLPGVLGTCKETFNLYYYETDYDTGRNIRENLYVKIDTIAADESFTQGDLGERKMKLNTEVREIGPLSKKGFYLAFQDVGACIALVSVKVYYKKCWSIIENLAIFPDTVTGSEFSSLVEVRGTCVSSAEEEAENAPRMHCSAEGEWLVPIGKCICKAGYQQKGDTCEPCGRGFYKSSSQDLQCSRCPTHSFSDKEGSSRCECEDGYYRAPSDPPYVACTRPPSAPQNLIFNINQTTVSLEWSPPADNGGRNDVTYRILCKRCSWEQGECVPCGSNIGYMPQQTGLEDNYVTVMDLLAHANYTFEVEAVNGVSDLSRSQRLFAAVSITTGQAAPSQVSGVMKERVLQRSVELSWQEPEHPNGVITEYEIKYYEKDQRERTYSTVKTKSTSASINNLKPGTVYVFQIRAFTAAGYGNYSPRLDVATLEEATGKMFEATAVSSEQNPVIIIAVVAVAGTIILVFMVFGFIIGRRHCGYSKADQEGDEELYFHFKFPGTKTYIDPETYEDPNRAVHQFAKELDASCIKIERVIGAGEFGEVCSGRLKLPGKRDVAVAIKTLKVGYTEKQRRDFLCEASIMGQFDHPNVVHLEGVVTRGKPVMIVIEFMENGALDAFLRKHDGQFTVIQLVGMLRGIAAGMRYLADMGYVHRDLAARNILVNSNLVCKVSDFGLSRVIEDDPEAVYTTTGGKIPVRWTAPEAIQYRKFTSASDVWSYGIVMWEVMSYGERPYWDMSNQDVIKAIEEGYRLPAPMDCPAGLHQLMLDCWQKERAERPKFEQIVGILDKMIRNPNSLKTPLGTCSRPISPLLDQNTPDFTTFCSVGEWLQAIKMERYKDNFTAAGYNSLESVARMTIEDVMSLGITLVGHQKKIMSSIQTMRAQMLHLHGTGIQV
Chain of Receptor tyrosine-protein kinase erbB-4 (Homo sapiens) (Q15303 whole entry): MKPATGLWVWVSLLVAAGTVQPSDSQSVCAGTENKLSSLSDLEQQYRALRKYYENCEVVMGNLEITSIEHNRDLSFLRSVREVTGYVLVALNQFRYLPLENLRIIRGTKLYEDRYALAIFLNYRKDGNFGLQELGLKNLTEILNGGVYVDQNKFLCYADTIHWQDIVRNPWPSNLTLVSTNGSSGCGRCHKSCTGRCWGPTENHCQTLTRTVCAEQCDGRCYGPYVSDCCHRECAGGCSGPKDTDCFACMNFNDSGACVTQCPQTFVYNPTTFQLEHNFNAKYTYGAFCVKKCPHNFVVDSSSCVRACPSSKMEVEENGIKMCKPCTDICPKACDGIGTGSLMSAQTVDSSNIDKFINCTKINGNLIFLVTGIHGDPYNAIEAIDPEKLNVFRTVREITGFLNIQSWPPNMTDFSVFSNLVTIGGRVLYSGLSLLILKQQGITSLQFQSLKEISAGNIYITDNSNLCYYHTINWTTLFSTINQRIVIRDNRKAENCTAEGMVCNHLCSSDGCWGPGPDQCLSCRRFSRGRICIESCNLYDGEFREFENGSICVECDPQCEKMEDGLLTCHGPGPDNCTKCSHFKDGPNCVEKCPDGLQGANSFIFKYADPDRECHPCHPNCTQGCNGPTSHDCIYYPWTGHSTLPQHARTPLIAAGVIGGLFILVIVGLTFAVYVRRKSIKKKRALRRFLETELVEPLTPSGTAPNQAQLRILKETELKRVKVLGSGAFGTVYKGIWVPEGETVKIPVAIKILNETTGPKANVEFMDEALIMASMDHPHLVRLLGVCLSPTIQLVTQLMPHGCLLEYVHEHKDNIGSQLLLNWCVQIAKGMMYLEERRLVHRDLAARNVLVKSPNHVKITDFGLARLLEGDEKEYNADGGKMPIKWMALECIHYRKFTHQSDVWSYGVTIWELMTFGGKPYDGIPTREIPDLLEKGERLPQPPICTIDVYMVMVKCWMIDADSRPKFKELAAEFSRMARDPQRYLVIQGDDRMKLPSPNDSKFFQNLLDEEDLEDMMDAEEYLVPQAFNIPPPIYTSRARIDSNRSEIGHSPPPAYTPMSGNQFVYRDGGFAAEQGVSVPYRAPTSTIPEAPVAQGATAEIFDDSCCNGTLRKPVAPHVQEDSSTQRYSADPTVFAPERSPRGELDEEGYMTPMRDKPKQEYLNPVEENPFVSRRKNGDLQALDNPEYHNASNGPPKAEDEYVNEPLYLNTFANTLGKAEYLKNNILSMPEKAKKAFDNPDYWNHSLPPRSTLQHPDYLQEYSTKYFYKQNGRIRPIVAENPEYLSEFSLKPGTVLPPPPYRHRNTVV

How did the residual activity [1] turn out when `O=C(O)/C=C/c1cc(Br)c(Br)c(Br)c1Br` was run?
The residual activity was 79%.

What about the residual activity [2] of the same molecule?
Its residual activity is 109%.

And the residual activity [3]?
The residual activity was 92%.

What about the residual activity [4] of the same molecule?
The residual activity was 100%.

And the residual activity [5]?
Its residual activity is 99%.

And the residual activity [6]?
The residual activity was 101%.

And the residual activity [7]?
The residual activity was 89%.

What about the residual activity [8] of the same molecule?
Its residual activity is 105%.

And the residual activity [9]?
The residual activity was 90%.

What about the residual activity [10] of the same molecule?
The residual activity was 59%.

And the residual activity [11]?
Its residual activity is 45%.

What about the residual activity [12] of the same molecule?
The residual activity was 98%.

Source: ChEMBL document CHEMBL2218924, “A broad activity screen in support of a chemogenomic map for kinase signalling research and drug discovery” (Biochem J, 2013)
